AC50 and outcome data for three molecules are collected here from PubChem BioAssay (EPA / NIEHS).

Test [1] has as its target Bile acid receptor (Homo sapiens) (UniProt Q96RI1). Nature of the test: ATG_IR1_CIS: Attagene CIS-FACTORIAL HepG2 Assay for human Nuclear Receptor Subfamily 1 Group H Member 4 (NR1H4), IR1 submotif (AID 2282946). The settings on record: IR1 reporter transcription, actives raise or lower the signal. A digest of the protocol:
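Readout: reporter transcript levels by RT-PCR with fluorescent capillary electrophoresis, from HepG2 cells transiently transfected with multiplexed cis-regulated reporters and dosed 24 h. Gain- or loss-of-signal fitted versus DMSO negative control.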

A short description of test [2]: ATG_GRE_CIS: Attagene CIS-FACTORIAL HepG2 Assay for human Glucocorticoid Response Elements (GRE) (AID 2282947). Particulars: HepG2 GRE cis-reporter, Attagene multiplex mRNA; actives raise or lower the signal. Summed up: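 Cells (HepG2) bearing transfected cis-promoter reporter transcription units were treated with chemical for 24 hours. Reporter mRNA was measured via RT-PCR with capillary electrophoresis, and activity was fitted in both directions relative to DMSO.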

Test [3] is described as follows: ATG_ISRE_CIS: Attagene CIS-FACTORIAL HepG2 Assay for human Interferon Regulatory Factor 1 (IRF1) binding to an Interferon-Stimulated Response Element (ISRE) (AID 2282948). Particulars: HepG2 ISRE cis-reporter (Attagene), mRNA transcription readout; actives raise or lower the signal. Summed up: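 Multiplexed mRNA reporter readout in human liver HepG2 cells: cis-element-driven reporters transfected, compound added for 24 h, transcripts amplified, fluorescently labelled and sized by capillary electrophoresis; curve fitting bidirectional against DMSO.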

Test [4] is described as follows: ATG_M_32_CIS: Attagene CIS-FACTORIAL HepG2 Assay for M32 Transcription Factor (Internal Marker) (AID 2282949).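 Also: background control marker of the multiplexed CIS panel rather than a real target.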 The settings on record: HepG2 Attagene cis-factorial M32 reporter, mRNA; actives raise or lower the signal. A digest of the protocol: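 HepG2 human liver cells transiently transfected with cis-promoter-driven multiple reporter transcription units, dosed 24 h. Reporter mRNA quantified by RT-PCR, FAM-labelled primer extension, HpaI digest and capillary electrophoresis; bidirectional fit versus DMSO baseline.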

Test [5] in a line: ATG_M_06_CIS: Attagene CIS-FACTORIAL HepG2 Assay for M06 Transcription Factor (Internal Marker) (AID 2282950). Particulars: HepG2 Attagene CIS-FACTORIAL M06 internal marker reporter; actives raise or lower the signal. Summed up: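 Fluorescence-labelled RT-PCR products from cis-promoter reporter units, cut with HpaI and resolved by capillary electrophoresis, give the signal. Cells are human HepG2, dosed for 24 h. Serves as background control, fitted relative to DMSO.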

Test [6] concerns the target Hepatocyte nuclear factor 6 (Homo sapiens) (UniProt Q9UBC0). Nature of the test: ATG_HNF6_CIS: Attagene CIS-FACTORIAL HepG2 Assay for human Hepatocyte Nuclear Factor 6 (HNF6) (AID 2282952). Particulars: HepG2 Attagene cis-factorial HNF6 reporter transcription; actives raise or lower the signal. A digest of the protocol:
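Twenty-four-hour chemical treatment of reporter-transfected HepG2 cells precedes RNA isolation, DNase-treated reverse transcription and PCR of reporter sequences. Labelled fragments are sized by capillary electrophoresis and fitted bidirectionally versus DMSO.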

The target in test [7] is Heat shock factor protein 1 (Homo sapiens) (UniProt Q00613). Description: ATG_HSE_CIS: Attagene CIS-FACTORIAL HepG2 Assay for human Heat Shock Transcription Factor 1 (HSE) (AID 2282953). Particulars: HepG2 HSE cis-reporter, Attagene RNA transcription; actives raise or lower the signal. Summed up:
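After a 24 h incubation with test chemical, transfected HepG2 cells were harvested for RNA; reporter transcripts were measured by RT-PCR and capillary electrophoresis. Values reflect gain or loss of signal relative to DMSO.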

Test [8] in a line: ATG_MRE_CIS: Attagene CIS-FACTORIAL HepG2 Assay for human Metal Responsive Element (MRE) (AID 2282954). The settings on record: HepG2 MRE cis-reporter transcription, Attagene multiplex; actives raise or lower the signal. Summed up: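 Cells were transfected with cis-promoter reporter transcription units, then dosed for 24 h. RNA was reverse-transcribed, amplified, fluorescently labelled and resolved by capillary electrophoresis, and activity was fitted in both directions relative to DMSO.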

A short description of test [9]: ATG_PBREM_CIS: Attagene CIS-FACTORIAL HepG2 Assay for human Phenobarbital-responsive Enhancer Module (PBREM) (AID 2282955). The settings on record: HepG2 PBREM cis-reporter, Attagene multiplexed transcription; actives raise or lower the signal. Summed up: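 Fluorescence of labelled reporter cDNA fragments, resolved by capillary electrophoresis, gives mRNA induction in transfected HepG2 cells treated for 24 h; DMSO serves as negative control and baseline.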

Test [10] has as its target Paired box protein Pax-6 (Homo sapiens) (UniProt P26367). Description: ATG_Pax6_CIS: Attagene CIS-FACTORIAL HepG2 Assay for human Paired Box 6 (PAX6) (AID 2282956). The settings on record: HepG2 CIS-FACTORIAL PAX6 reporter transcription, RNA readout; actives raise or lower the signal. A digest of the protocol:
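Fluorescent RT-PCR products separated by capillary electrophoresis report PAX6-linked promoter mRNA in HepG2 cells 24 h post-dose. Curves fitted bidirectionally, DMSO as negative control.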

Test [11] is described as follows: ATG_PXRE_CIS: Attagene CIS-FACTORIAL HepG2 Assay for human Pregnane X Receptor Element (PXRE) (AID 2282957). Particulars: HepG2 Attagene CIS-FACTORIAL PXRE reporter, mRNA; actives raise or lower the signal. A digest of the protocol: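 Bidirectional activity, baselined to DMSO, derived from reporter mRNA fluorescence (RT-PCR plus capillary electrophoresis) in HepG2 cells bearing cis-promoter reporter units, 24 h exposure.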

Test [12] in a line: ATG_PPRE_CIS: Attagene CIS-FACTORIAL HepG2 Assay for human Peroxisome Proliferator-activated Response Element (PPRE) (AID 2282958). Particulars: HepG2 PPRE cis-element reporter, Attagene transcription factor profiling; actives raise or lower the signal. Summed up:
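Cells are first transfected transiently with the multiplexed reporter library, then dosed for 24 h. Total RNA is reverse-transcribed, amplified, fluorescently end-labeled and HpaI-cut before capillary electrophoresis; activity is fitted bidirectionally against DMSO controls.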

Test [13] in a line: ATG_RORE_CIS: Attagene CIS-FACTORIAL HepG2 Assay for human RAR-related Orphan Receptor Element (RORE) (AID 2282959). Particulars: HepG2 Attagene cis-factorial RORE reporter, mRNA; actives raise or lower the signal. Summed up:
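Cells were HepG2 carrying transfected cis-regulated reporter constructs, dosed for 24 hours. Total RNA was reverse-transcribed and reporter cDNA amplified, fluorescently labeled and sized by capillary electrophoresis. Activity was fitted bidirectionally relative to DMSO.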

The nature of test [14]: ATG_Sox_CIS: Attagene CIS-FACTORIAL HepG2 Assay for human SRY-box transcription factor (SOX) (AID 2282960). The settings on record: HepG2 Attagene cis-factorial SOX reporter, mRNA; actives raise or lower the signal. Summed up: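 Transient MRTU transfection of HepG2; 24 h compound incubation; TriZol RNA, oligo(dT) RT, PCR, 6-FAM primer extension, HpaI cut, CE. Bidirectional fit, DMSO = baseline.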

Test [15] deals with Transcription factor Sp1 (Homo sapiens) (UniProt P08047). Nature of the test: ATG_Sp1_CIS: Attagene CIS-FACTORIAL HepG2 Assay for human Specificity Protein 1 (Sp1) (AID 2282961). Particulars: HepG2 Sp1 cis-reporter transcription, actives raise or lower the signal. Summed up:
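Endogenous Sp1 activity was gauged in human liver HepG2 cells bearing transfected reporter units under a cis-regulating promoter. After 24 h dosing, reporter mRNA was quantified by RT-PCR with capillary electrophoresis, and activity fitted bidirectionally versus DMSO.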

The nature of test [16]: ATG_SREBP_CIS: Attagene CIS-FACTORIAL HepG2 Assay for human Sterol Regulatory Element Binding (SREBP) (AID 2282962). Particulars: HepG2 Attagene cis-factorial SREBP reporter, mRNA; actives raise or lower the signal. Summed up:
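Endogenous factor activity is measured in HepG2 through multiplexed reporter units under cis-element control. Following a 24 h incubation, reporter transcripts are reverse-transcribed, PCR-amplified and sized by capillary electrophoresis; activity is fitted in both directions relative to DMSO.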

The target of test [17] is Signal transducer and activator of transcription 3 (Homo sapiens) (UniProt P40763). Description: ATG_STAT3_CIS: Attagene CIS-FACTORIAL HepG2 Assay for human Signal Transducer and Activator of Transcription 3 (STAT3) (AID 2282963). Particulars: HepG2, Attagene cis-factorial STAT3 reporter transcription; actives raise or lower the signal. Summed up: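 HepG2, MRTU-transfected, 24 h dosing. RNA → RT → PCR → FAM label → HpaI → CE. Bidirectional fit vs DMSO.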
Signal transducer and activator of transcription 3 (Homo sapiens), sequence (P40763 whole entry, looked up): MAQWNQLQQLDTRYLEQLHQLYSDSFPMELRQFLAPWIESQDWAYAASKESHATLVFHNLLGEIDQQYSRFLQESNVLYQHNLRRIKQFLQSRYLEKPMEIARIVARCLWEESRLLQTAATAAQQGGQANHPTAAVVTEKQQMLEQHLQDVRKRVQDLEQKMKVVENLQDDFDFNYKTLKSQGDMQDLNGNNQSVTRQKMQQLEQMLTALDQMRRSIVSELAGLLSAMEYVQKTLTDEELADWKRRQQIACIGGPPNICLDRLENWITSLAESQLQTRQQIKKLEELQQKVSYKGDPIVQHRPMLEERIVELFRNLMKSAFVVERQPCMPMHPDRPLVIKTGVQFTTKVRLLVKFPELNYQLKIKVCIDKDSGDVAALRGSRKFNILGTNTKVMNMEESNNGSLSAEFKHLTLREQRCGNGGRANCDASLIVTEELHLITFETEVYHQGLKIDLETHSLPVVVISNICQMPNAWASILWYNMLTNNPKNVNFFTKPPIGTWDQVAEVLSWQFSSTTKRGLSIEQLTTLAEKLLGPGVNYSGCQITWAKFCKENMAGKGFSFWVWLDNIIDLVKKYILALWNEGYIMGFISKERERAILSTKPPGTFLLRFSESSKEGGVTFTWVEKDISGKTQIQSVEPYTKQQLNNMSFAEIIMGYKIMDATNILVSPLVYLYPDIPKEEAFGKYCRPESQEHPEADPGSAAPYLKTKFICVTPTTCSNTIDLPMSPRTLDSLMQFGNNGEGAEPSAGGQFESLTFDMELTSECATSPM

Test [18] in a line: ATG_TA_CIS: Attagene CIS-FACTORIAL HepG2 Assay for human TA Basal Promoter (AID 2282964). Particulars: HepG2 Attagene CIS-factorial TA basal promoter reporter; actives raise or lower the signal. Summed up: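 Multiplexed mRNA reporter assay, HepG2, 24 h. Reporter cDNA amplified, 6-FAM primer-extended, HpaI-cut, CE-sized; DMSO = negative control and baseline.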
Test [19] in a line: ATG_TCF_b_cat_CIS: Attagene CIS-FACTORIAL HepG2 Assay for human T-Cell-Factor with beta-catenin (TCF/b-cat) (AID 2282965). The settings on record: HepG2 TCF/beta-catenin cis-reporter transcription, actives raise or lower the signal. Summed up: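 Using capillary electrophoresis as the read-out, labelled reporter cDNA fragments from transiently transfected HepG2 were sized and quantified. Exposure lasted 24 hours; activity in either direction was referenced to DMSO.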

For test [20], the target named is Hypoxia-inducible factor 1-alpha (Homo sapiens) (UniProt Q16665). Nature of the test: ATG_HIF1a_CIS: Attagene CIS-FACTORIAL HepG2 Assay for human Hypoxia Inducible Factor 1 (HIF1A) (AID 2282951). The settings on record: HepG2 Attagene cis-factorial HIF1a reporter transcription; actives raise or lower the signal. Summed up:
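Measures endogenous transcription-factor activity through cis-regulated reporter mRNA in HepG2. Cells dosed 24 h; transcripts quantified by RT-PCR with 6-FAM-labelled products separated by capillary electrophoresis; DMSO serves as negative control.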

Where “and” joins values, the source holds several entries; their conditions need not be identical. Equal entries are not always repeated. The source holds several records for some structures; these can differ, active in one and inactive in another. Calls of active or inactive are those of the source. The calls were made as follows: active = hit-call score of the fitted dose curve at least 0.9, where 1 is the maximum; inactive = score below 0.9.

Heat shock factor protein 1 (Homo sapiens), sequence (Q00613 whole entry, looked up): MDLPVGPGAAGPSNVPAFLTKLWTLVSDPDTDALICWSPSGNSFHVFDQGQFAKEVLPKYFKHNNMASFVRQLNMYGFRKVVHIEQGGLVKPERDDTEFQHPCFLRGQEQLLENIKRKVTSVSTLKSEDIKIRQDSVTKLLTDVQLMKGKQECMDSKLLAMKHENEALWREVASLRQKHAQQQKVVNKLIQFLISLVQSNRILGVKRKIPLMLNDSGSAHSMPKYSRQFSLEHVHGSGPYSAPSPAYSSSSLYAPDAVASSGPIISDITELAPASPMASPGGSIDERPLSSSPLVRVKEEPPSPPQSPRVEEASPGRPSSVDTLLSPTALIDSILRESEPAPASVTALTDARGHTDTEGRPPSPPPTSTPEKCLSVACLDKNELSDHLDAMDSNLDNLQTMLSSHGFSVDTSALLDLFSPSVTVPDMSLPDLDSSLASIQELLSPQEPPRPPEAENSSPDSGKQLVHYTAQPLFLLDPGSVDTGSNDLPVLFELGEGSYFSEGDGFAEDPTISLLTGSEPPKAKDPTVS
Bile acid receptor (Homo sapiens), sequence (Q96RI1 whole entry, looked up): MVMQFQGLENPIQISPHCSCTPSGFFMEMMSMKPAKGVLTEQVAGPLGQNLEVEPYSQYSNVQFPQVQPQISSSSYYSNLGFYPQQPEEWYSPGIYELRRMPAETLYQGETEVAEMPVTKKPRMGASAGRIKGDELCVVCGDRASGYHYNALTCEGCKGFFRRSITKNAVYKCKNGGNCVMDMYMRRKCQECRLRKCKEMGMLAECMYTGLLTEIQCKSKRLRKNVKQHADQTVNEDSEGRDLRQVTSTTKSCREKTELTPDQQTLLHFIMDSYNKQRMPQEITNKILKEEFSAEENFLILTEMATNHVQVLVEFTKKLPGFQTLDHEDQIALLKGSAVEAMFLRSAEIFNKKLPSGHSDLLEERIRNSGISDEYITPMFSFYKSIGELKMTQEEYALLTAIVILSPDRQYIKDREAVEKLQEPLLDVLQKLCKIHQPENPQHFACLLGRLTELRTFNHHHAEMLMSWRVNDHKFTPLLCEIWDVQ
Transcription factor Sp1 (Homo sapiens), sequence (P08047 whole entry, looked up): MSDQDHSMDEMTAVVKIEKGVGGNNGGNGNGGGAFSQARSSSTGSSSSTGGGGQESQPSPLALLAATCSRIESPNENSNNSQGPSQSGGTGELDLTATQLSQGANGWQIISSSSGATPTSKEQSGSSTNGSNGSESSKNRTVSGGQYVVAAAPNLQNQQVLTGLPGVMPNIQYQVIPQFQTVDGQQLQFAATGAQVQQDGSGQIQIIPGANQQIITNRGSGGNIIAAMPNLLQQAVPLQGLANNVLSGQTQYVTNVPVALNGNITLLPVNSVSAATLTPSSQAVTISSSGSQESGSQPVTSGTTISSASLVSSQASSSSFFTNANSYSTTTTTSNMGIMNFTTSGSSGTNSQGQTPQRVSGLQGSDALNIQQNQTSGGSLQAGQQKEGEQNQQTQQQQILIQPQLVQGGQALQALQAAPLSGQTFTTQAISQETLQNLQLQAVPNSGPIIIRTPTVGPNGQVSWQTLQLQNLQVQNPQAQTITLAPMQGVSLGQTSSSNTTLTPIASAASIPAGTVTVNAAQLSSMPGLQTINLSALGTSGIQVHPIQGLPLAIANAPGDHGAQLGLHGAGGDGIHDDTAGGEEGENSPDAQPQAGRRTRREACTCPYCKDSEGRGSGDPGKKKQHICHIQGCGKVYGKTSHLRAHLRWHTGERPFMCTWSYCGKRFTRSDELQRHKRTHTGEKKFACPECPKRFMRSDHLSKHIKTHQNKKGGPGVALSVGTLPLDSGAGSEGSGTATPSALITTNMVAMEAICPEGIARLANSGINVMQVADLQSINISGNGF
Hepatocyte nuclear factor 6 (Homo sapiens), sequence (Q9UBC0 whole entry, looked up, the tested form may be a part): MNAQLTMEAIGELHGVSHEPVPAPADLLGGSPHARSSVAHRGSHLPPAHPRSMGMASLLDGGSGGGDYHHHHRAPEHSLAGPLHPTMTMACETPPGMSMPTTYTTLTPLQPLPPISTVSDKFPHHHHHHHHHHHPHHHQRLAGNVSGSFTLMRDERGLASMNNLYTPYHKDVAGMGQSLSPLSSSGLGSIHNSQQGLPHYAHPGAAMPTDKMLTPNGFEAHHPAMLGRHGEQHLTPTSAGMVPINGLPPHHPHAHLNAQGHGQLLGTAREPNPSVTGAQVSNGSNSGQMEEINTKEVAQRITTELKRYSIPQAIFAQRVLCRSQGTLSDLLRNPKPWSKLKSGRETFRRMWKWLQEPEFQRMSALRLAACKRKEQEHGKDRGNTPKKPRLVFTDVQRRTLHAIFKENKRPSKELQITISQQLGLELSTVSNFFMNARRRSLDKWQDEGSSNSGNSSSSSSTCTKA
Paired box protein Pax-6 (Homo sapiens), sequence (P26367 whole entry, looked up): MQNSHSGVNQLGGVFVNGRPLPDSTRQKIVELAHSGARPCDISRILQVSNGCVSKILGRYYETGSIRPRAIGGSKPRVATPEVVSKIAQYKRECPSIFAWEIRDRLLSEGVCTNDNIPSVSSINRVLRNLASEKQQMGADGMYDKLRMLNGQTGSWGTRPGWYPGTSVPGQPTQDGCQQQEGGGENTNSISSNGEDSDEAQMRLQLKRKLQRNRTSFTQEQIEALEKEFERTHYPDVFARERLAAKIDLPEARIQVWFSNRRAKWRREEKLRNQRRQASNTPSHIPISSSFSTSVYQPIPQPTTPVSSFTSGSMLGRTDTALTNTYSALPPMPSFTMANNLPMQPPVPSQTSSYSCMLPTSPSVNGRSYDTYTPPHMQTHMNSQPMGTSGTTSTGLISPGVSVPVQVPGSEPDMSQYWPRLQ
Hypoxia-inducible factor 1-alpha (Homo sapiens), sequence (Q16665 whole entry, looked up): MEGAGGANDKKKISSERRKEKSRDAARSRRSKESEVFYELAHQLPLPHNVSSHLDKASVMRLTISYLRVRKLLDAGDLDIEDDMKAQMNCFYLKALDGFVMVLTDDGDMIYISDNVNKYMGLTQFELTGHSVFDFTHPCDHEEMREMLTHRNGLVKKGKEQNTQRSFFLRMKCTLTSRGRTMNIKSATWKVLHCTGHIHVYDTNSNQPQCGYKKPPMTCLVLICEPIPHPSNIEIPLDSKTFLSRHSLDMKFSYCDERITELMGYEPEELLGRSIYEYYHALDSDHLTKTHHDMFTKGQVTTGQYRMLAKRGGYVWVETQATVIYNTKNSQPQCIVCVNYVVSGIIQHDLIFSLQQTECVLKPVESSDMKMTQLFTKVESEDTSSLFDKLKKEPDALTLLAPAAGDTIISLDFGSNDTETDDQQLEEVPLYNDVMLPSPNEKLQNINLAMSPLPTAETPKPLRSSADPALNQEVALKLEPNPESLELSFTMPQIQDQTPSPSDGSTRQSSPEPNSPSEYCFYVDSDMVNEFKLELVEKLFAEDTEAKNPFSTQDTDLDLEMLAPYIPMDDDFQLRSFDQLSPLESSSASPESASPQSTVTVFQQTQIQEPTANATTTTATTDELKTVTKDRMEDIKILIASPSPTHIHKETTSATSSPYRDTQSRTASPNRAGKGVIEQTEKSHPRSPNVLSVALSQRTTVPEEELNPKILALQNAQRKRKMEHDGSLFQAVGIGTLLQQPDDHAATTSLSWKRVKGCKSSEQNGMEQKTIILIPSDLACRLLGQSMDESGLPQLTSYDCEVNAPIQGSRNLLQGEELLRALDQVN

As usually defined, the AC50 is the concentration at which the activity in the assay is half-maximal. Consider `O=C1CCC(C2CCCCC2)CC1`, for which the AC50 is 151 µM (active) and 159 µM (active) in test [1]; 134 µM (active) in test [3]; 150 µM (active) in [7]; 100 µM (active) and 154 µM (active) and 114 µM (active) in test [8]; 156 µM (active) in [10]; 10.4 µM (active) [middle of 4 runs] in test [11]. Moreover, the half-maximal activity concentration (AC50) in test [15] is 171 µM (active). In addition, the result in test [1], in test [2], in test [3], in test [4], in test [5] and in test [6] was inactive. Moreover, the call in test [7], in [8], in test [9], in [10], in test [12] and in test [13] was inactive. Moreover, the molecule was classed as inactive in test [14], in test [15], in test [16], in test [17], in test [18] and in test [19].

Regarding `NCc1cccc(C2CCN(C(=O)c3ccc(C#Cc4ccccc4F)o3)CC2)c1`, the molecule was called inactive in test [1], in [2], in [4], in [5], in test [6] and in [11]. For the same molecule, the outcome in test [14], in test [15] and in test [17] was inactive. Moreover, the half-maximal activity concentration (AC50) is 19.4 µM (active) in test [3]; 17.2 µM (active) in [7]; 9.13 µM (active) in test [8]; 18 µM (active) in test [9]; 16.4 µM (active) in [10]; 2.77 µM (active) in test [12]. Besides, the AC50 in test [16] was 8 µM (active); in test [19] it was 17 µM (active).

In the case of `Cc1occc1C(=O)Nc1ccc(C(=O)N2CCC(F)(F)/C(=C\C(=O)N3CCC(N4CCCCC4)CC3)c3ccccc32)cc1`, the result in test [1], in [4], in test [5], in [20], in test [9] and in [16] was inactive. In addition, the AC50 is 57.8 µM (active) in [2]; 34.5 µM (active) in [3]; 49.8 µM (active) in test [6]; 23.7 µM (active) in [8]; 34.5 µM (active) in test [10]; 8.38 µM (active) in [11]. The results for the AC50 in [14], in test [15] and in [17] were 42.3 µM (active), 56 µM (active) and 62.6 µM (active), respectively.
